Experimental findings from PubChem BioAssay (NCATS) are described below.

Several values for one entry are separate records, joined by “and”; a condition that tells them apart may be missing. Equal values may be shown once. Results filed as inconclusive are left out. Some compounds were tested as several samples or in several runs, with calls that do not always agree. Activity calls are given as the source filed them. Calls come from the whole dose curve. Non-standard residues stand in square brackets, D forms with d. Residues, ends and D or L forms follow the SMILES beside them.
Potency is the fitted concentration of half-maximal effect.

For this test, the target named is Cytochrome P450 1A2 (Homo sapiens) (UniProt P05177). The test can be described thus: p450-cyp1a2 (AID 410).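 For activity change, negative = inhibition: -100% = full effect of reference inhibitor.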 The following applies: recombinant CYP1A2, luciferin-ME demethylation, luminescence; series mostly up to 57 µM; activity change, negative = inhibition: at the top concentration. How it is done: The P450 gene superfamily is involved in metabolism and the clearance of xenobiotics. This assay used human CYP1A2 to measure the demethylation of luciferin 6' methyl ether (Luciferin-ME; Promega-Glo) to luciferin. The luciferin is then measured by luminescence after the addition of a luciferase detection regeant. Luciferin-ME concentration in the assay was equal to its Km for CYP1A2.
Chain of Cytochrome P450 1A2 (Homo sapiens) (P05177 whole entry, looked up): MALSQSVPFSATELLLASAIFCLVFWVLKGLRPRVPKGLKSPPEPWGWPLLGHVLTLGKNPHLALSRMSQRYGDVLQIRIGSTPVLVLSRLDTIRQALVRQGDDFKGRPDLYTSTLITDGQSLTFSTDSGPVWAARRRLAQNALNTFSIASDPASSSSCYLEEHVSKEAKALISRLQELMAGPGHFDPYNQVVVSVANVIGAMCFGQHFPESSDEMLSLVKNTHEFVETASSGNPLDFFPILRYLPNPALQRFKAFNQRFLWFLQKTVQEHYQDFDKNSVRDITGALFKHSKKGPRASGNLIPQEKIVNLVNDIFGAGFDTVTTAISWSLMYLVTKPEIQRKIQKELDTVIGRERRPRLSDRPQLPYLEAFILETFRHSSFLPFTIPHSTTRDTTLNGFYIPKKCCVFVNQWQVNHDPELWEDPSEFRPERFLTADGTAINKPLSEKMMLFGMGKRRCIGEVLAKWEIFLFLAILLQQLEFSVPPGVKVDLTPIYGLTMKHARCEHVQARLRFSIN
NCGC Assay Protocol Summary:
Two uL of enzyme and substrate mix (final concentrations: 20nM CYP1A2, 100uM Luciferin-ME, 100mM KPO4) were dispensed into a white, solid bottom 1536-well microtiter plate. 23nL of compound was transferred by a pin tool. The plate was incubated at room temperature for 10 min. Two uL of an NADPH regeneration solution (Promega supplied reagent) was dispensed and the reaction was allowed to continue for 60 min at room temperature. Then the reaction was stopped by reconstituted detection reagent. After another 20 min of incubation the plate was read on the ViewLux (Perkin Elmer) at 60 sec exposure and 2x2 binning. This protocol was carried out with Promega-Glo reagents and further information can be found at http://www.promega.com/tbs/tb325/tb325.pdf. Data were normalized to the to AC100 inhibition (57 uM furafylline).
For the molecule `C[C@@](N)(C(=O)O)c1ccc(C(=O)O)cc1`, the Potency entry was “inactive”.

Turning to `CSCC[C@H](C=O)NC(=O)[C@H](CC(C)C)NC(=O)[C@H](CC(C)C)NC(C)=O` (Ac-Leu-Leu-[dM]-aldehyde), the “activity change, negative = inhibition” value was -11.3% (inactive).

On to `Cc1cccc([C@@H]2CN(C)CCc3c2cc(O)c(O)c3Cl)c1`, for which the “activity change, negative = inhibition” value is -2.6% (inactive).

On to `C#C[C@]1(O)CC[C@H]2[C@H]3CCC4=Cc5oncc5C[C@]4(C)[C@@H]3CC[C@]21C`, for which the Potency is 12.6 µM (active).

Consider `COc1cccc(OC)c1OCCNC[C@@H]1COc2ccccc2O1`, for which the Potency is 12.6 µM (active) and 25.1 µM (active).

In the case of `O=C(O)c1cc(=O)c2ccc(Cl)cc2[nH]1`, the Potency entry was “inactive”.

On to `O=C1C(=O)N(Cc2ccc(Cl)c(Cl)c2)c2ccccc21`, for which the Potency is 12.6 µM (active).

As for `Cc1nc2c(O)cccc2c(=O)[nH]1`, the Potency is 15.8 µM (active).

Consider `CC1(C)CC(=O)C([C@H]2C3=C(CC(C)(C)CC3=O)Oc3ccccc32)C(=O)C1`, for which the “activity change, negative = inhibition” value was -6.8% (inactive).

As to `COc1[nH]c2ccc(F)cc2c1C(=O)OCC1CCN(CCNS(C)(=O)=O)CC1`, the Potency result was “inactive”.

As to `CS(=O)(=O)c1ccc(-c2cc(Br)sc2-c2ccc(F)cc2)cc1`, the Potency is 0.398 µM (active).

For `CCCCCCN(CCCCCC)C(=O)Cc1c(-c2ccc(Cl)cc2)[nH]c2ccc(Cl)cc12`, the Potency was 31.6 µM (active).

Take `NCCOB(c1ccccc1)c1ccccc1`: the Potency was 15.8 µM (active).

With `NCCNS(=O)(=O)c1cccc2cnccc12`, the Potency result is “inactive”.

For `N[C@@H](Cn1cc(I)c(=O)n(Cc2ccc(C(=O)O)cc2)c1=O)C(=O)O`, the Potency is 31.6 µM (active).

In the case of `O=c1[nH]c2cc(Cl)ccc2c(O)c1-c1cccc(Oc2ccccc2)c1`, the Potency was 2.51 µM (active).

With `C1=C(CN2CCOCC2)COc2c1cccc2OC[C@@H]1CNCCO1`, the Potency was 12.6 µM (active).

`O=C(Nc1ccc(C(=O)Nc2ccc(C(=O)Nc3ccc(S(=O)(=O)O)c4cc(S(=O)(=O)O)cc(S(=O)(=O)O)c34)cc2)cc1)Nc1ccc(C(=O)Nc2ccc(C(=O)Nc3ccc(S(=O)(=O)O)c4cc(S(=O)(=O)O)cc(S(=O)(=O)O)c34)cc2)cc1`: the Potency is 31.6 µM (active).

As to `COc1ccc2[nH]c(-c3ccccc3)c(CCNC(C)=O)c2c1`, the Potency is 1.26 µM (active).

As to `CC[C@H](C)C(=O)O[C@H]1CCC=C2C=C[C@H](C)[C@H](CC[C@@H]3C[C@H](O)CC(=O)O3)[C@H]21`, the Potency is 31.6 µM (active).

`Clc1ccccc1CNCC1CCC(CNCc2ccccc2Cl)CC1` (stereo not given): the “activity change, negative = inhibition” value is -6.8% (inactive).

On to `C[C@H](NC[C@H](O)CP(=O)(O)Cc1ccccc1)c1ccc(Cl)c(Cl)c1`, for which the “activity change, negative = inhibition” value was -7.1% (inactive).

On to `O=C(c1ccccc1)[C@@H]1O[C@H]1c1ccc(-c2ccccc2)cc1`, for which the Potency is 6.31 µM (active).

In the case of `N[C@@H](CSS(=O)(=O)O)C(=O)O`, the Potency was 39.8 µM (active).

Regarding `Cc1cccc(C)c1NC(=O)C[N+](C)(C)C`, the “activity change, negative = inhibition” value was 0.7% (inactive).

Regarding `CC(C)NC[C@@H](O)COc1ccc(CCOCC2CC2)cc1`, the Potency was 15.8 µM (active) and 12.6 µM (active) and inactive.

Turning to `CC(C)Oc1ccc2c(=O)c3cc(C(=O)O)ccc3oc2c1`, the “activity change, negative = inhibition” value is -20.5% (inactive).

Turning to `CC(=O)NCCc1c(Cc2ccccc2)[nH]c2ccccc12`, the Potency is 12.6 µM (active).

With `O=C(O)c1ccc2c3c1cccc3c(=O)n1c3ccccc3nc21`, the Potency was 15.8 µM (active).

Consider `C#CCCCCCCCCCCCCCCCC(=O)O`, for which the Potency was 6.31 µM (active).

Take `CC(C)NC[C@H](O)c1ccc(NS(C)(=O)=O)cc1`: the Potency entry was “inactive”.

With `N[C@@H](C(=O)O)c1cc(O)ccc1Cl`, the Potency is 15.8 µM (active).

Take `NC(=NC1C2CC3CC(C2)CC1C3)Nc1ccc(I)cc1` (stereo not given): the Potency is 39.8 µM (active).

Regarding `CCCCCCCCCCCC(=O)O[C@H](CC(=O)O)C[N+](C)(C)C`, the “activity change, negative = inhibition” value is 3.2% (inactive).

As for `Fc1cccc(/C=N\N=C/c2cccc(F)c2)c1`, the Potency was 0.2 µM (active).

In the case of `COCCNC(=O)COc1ccc(OCCNC[C@@H](O)COc2ccccc2)cc1`, the “activity change, negative = inhibition” value is -35.6% (inactive).

For `O=C(OCCN1CCCCC1)c1c[nH]c2ccccc12`, the Potency is 12.6 µM (active) and 15.8 µM (active).

For `CN1CCN(CCc2ccc(Cl)c(Cl)c2)CC1`, the Potency is 25.1 µM (active).

With `CC(N)=NCCCC[C@H](N)C(=O)O`, the Potency result is “inactive and 39.8 µM (active)”.

On to `NS(=O)(=O)c1cc2c(cc1Cl)N[C@@H]([C@@H]1C[C@@H]3C=C[C@H]1C3)NS2(=O)=O`, for which the Potency result is “inactive”.
